# Measurements published in PubChem BioAssay AID2546 (National Center for Advancing Translational Sciences (NCATS), 2010).
# Screen size: about 310,000 compounds; about 11,000 (3.5%) were called active. Not shown: some 8% with an inconclusive outcome. Many of the other results were omitted from the sample, so actives are more common in it than they were. Unmarked numbers belong to inactive results. Calls follow the shape of the dose curve; as a rule, active = well fitted inhibition curve with a large enough effect; inconclusive = small, poorly fitted or top-dose-only effect, or effect the other way; inactive = flat fitted curve, though single readings scatter.
# Experiment: VP16 counterscreen qHTS for inhibitors of ROR gamma transcriptional activity;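 also: Gal4-VP16 expression switched on by copper sulfate through the metallothionein promoter; nearly all actives have a fitted effect of over 50% in size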
# Conditions: Drosophila S2 Gal4-VP16 UAS-luciferase, luminescence, 20 h; series mostly up to 53.6 µM; activity, negative = inhibition: at the top concentration
# % is scaled to controls: 0 for no effect and ±100 for the full control effect; potency is read from the fitted curve at half-maximal effect.
SMILES,"activity, negative = inhibition",Potency
COc1ccc2c(CC(=O)N3CCc4cc(OC)c(OC)cc4C3)coc2c1,11%,–
O=C(COC(=O)/C(=C/c1cccs1)c1cccs1)NCc1ccccc1Cl,–,0.631 µM (active)
CCCOc1ccc(C(=O)NCCc2ccccc2)cc1,–,14.1 µM (active)
CN1c2ccc([N+](=O)[O-])cc2C(C)(C)C12C=Cc1cc(C(=O)O)ccc1O2 (centres undefined),1.53%,–
COc1ccc(C(=O)COC(=O)Cn2cnc3c2c(=O)n(C)c(=O)n3C)c(OC)c1,0.743%,–
Brc1cc(/C=N/n2cnnc2)oc1Br,-2.44%,–
CCOC(=O)c1ccc(NC(=O)C2CC(=O)Nc3nc4ccccc4n32)cc1 (centres undefined),2.42%,–
CC(=O)N1CCCc2cc(S(=O)(=O)N3CCCC(C(=O)NCc4ccc(Cl)cc4)C3)ccc21 (centres undefined),-0.363%,–
Cc1nc2cc3c(cc2s1)OCO3,-16.5%,–
O=C(COc1ccc2c3c(c(=O)oc2c1)CCCC3)NCC(O)c1ccccc1 (centres undefined),4.21%,–
Cc1cc(SCc2c(F)cccc2Cl)nc(=O)[nH]1,2.98%,–
COc1cccc(NC(=S)NCCCN2CCOCC2)c1,-18%,–
CC(=O)c1cccc(NC(=O)C2COc3ccccc3O2)c1 (centres undefined),28.1%,–
O=C(N/N=C\C1CC=CCC1)c1ccc(Br)o1 (centres undefined),-10.9%,–
CCOc1cc(C(=S)N2CCOCC2)ccc1OS(=O)(=O)c1ccc(Br)cc1,2.61%,–
C=C(C)COc1ccc(-c2ncncc2-c2ccc(OC)cc2)c(O)c1,-13.1%,–
Cc1cccc(-c2nc(Nc3ccc(O)cc3)c3ccccc3n2)c1,-10.1%,–
COc1ccc(C(=O)NC(=S)NNC(=O)CCc2ccccc2)cc1,–,15.8 µM (active)
COc1ccccc1Cn1c(CO)nc2ccccc21,-7.92%,–
CC(C)C[C@@H](NC(=O)[C@H]1CCCN1C(=O)Cc1ccccc1)C(N)=O,-3.88%,–
O=C(Nc1cccc(C(F)(F)F)c1)c1cnccn1,12.2%,–
Cc1ccc(NS(=O)(=O)c2ccc(C(C)(C)C)cc2)cn1,4.43%,–
O=C1c2cccc3cc(Br)cc(c23)C(=O)N1Nc1ccccc1,-18.6%,–
Cc1ccccc1C(=O)NC(=S)Nc1ccc(N2CCN(C(=O)c3ccccc3)CC2)cc1,–,5.62 µM (active)
COc1cc(C(=O)OCC(=O)NC(C)CCc2ccccc2)cc(OC)c1OC (centres undefined),3.99%,–
COc1ccc(C(=O)/C=C/Nc2ccccn2)cc1,–,3.55 µM (active)
CCOC(=O)C1CCCN(CCSc2ccc(C)cc2)C1 (centres undefined),14.5%,–

SMILES,"activity, negative = inhibition",Potency
CCn1c(=S)[nH]c2sc3c(c2c1=O)CCCCC3,–,1.12 µM (active)
Cc1ccc(OCc2cc(C(=O)N(C)CCc3ccccc3)no2)cc1C,-6.16%,–
COc1ccc2[nH]c(=O)c(CN(Cc3cccnc3)S(=O)(=O)c3ccccc3F)cc2c1,-3.02%,–
O=C(Nc1ccc(Cl)c(Cl)c1)c1ccccc1NC(=O)C1CC=CCC1C(=O)O (centres undefined),2.06%,–
O=C(Cc1cccc2ccccc12)NCCC1=CCCCC1,-1.54%,–
Brc1ccc2nc(N3CCCC3)sc2c1,-10.3%,–
Cc1ccc(S(=O)(=O)Nc2ccc3ncccc3c2)cc1,–,17.8 µM (active)
CCC(=O)N1CCN(c2ccccc2NC(=O)COc2cccc(C)c2C)CC1,4.11%,–
CCOc1ccc(S(=O)(=O)N2CCC(C(=O)NCc3ccccn3)CC2)cc1Cl,2.16%,–
Cc1ccc(Oc2cc(NC(=O)CCCn3nc(C)c([N+](=O)[O-])c3C)cc([N+](=O)[O-])c2)cc1,–,1 µM (active)
O=C(/C=C/c1ccc(Cl)cc1)NCCCn1ccnc1,9.13%,–
COc1ccc(C(=O)N/N=C(\C)CC(=O)Nc2ccc(Cl)cn2)cc1,-20.9%,–
CC(C)n1c(-c2ccncc2)n[nH]c1=S,4.59%,–
CC(C)(C)CC(C)(C)NCC(O)COCCOc1ccc(Br)cc1 (centres undefined),–,11.2 µM (active)
COc1ccc(CNC(=O)c2c[nH]c3c(OC)cc(OC)cc3c2=O)cc1,2.18%,–
CC/C(=N\NC(=S)NC(C)C)c1ccc(OC(F)F)cc1,-4.95%,–
CCOc1cc(C2/C(=C(/O)c3ccc(S(=O)(=O)N4CCCCC4)cc3)C(=O)C(=O)N2CCOC)ccc1O (centres undefined),-12.6%,–
CC1CCN(C(=O)CCNC(=O)c2ccccc2)CC1,-3.13%,–
CCOc1cc(/C=N/Nc2cc(C)nc3ccc(C)cc23)ccc1O,3.8%,–
CCOC(=O)CN/C=C(\C#N)c1ccc(F)cc1,-4.69% [at 10 µM],–
COc1cc(NC(=O)C2=C(C)OCCS2)c(Cl)cc1C(=O)NCCN1CCN(C)CC1,-7.6%,–
CCCN1CCn2c3c(c4cc(Br)ccc42)CCCC31 (centres undefined),1.59%,–
CC1CCC(NC(=O)CN(C)S(=O)(=O)c2ccc3c(c2)c(=O)n(C)c(=O)n3C)CC1 (centres undefined),-7.19%,–
Oc1c(C=Nc2cccc3nsnc23)ccc2ccccc12,-4.1%,–
Cc1ccc(NC(=O)c2cc3ccccc3o2)cc1,7.14%,–
N#C/C(C(=S)Nc1ccccc1)=C1/NN=C(N2CCOCC2)N1c1ccccc1,–,4.47 µM (active)
O=C(NNC(=S)NC(=O)c1cn(-c2ccccc2)nc1-c1ccccc1)c1ccncc1,–,8.91 µM (active)
